The panel holds about 83,000 compounds, 20% with a hit somewhere; the sample as a whole holds those more often.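 Treatment: one concentration, 48 hours, 96-well format. Scoring: percent growth, with anything below 10 considered active.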 Unmarked numbers belong to inactive results. Activity calls are given as the source filed them.

The assay has as its system OVCAR-4 ovarian. Nature of the assay: NCI-60 one-dose screen, 48 h (100 = growth as untreated, 0 = no growth, -100 = all killed). The following applies: 10 µM unless noted. As to the method:
Growth inhibition of the OVCAR-4 human tumor cell line is measured as a screen for anti-cancer activity. Cells are grown in 96 well plates and exposed to the test compound for 48 hours. Compounds are tested at a single concentration, which is 10^-5 M for most compounds. The reported endpoint is percent growth (GI% or GIPRCNT), where numbers from 0 - 100% represent growth inhibition, and numbers from -100% - 0 represent cell death. For example, a value of 40 represents 60% growth inhibition. A value of 0 means no net growth occurred over the course of the experiment. A value of -40 indicates 40% of cells at the beginning of the experiment died by the end of the experiment. A value of -100 means all cells are dead at the end of the experiment.
NCI-60 Human Tumor Cell Lines Screen was performed using the standard one-dose NCI protocol, which is described in more detail at https://dtp.cancer.gov/discovery_development/nci-60/default.htm.
Compounds with GIPRCNT values below 10 were considered active. Activity score was based on GIPRCNT using the following formula: […]
Score is 0 for GIPRCNT values of 100 or above, 50 for GIPRCNT values of 0, and 100 for GIPRCNT values of -100.
As to `Cc1ccc(CNc2ccc3nc(CCC(C)C)[nH]c3c2)cc1`, the growth is 85.1%.

Take `C=C(C)[C@@H]1CC[C@]2(COC(C)=O)CC[C@]3(C)[C@H](CC[C@@H]4[C@@]5(C)CCCN(C(C)=O)C(C)(C)[C@@H]5CC[C@]43C)[C@@H]12`: the growth was 50.7%.

`C/C(=N\O)c1ccc(NC(=O)CSc2nnc(-c3cc(-c4ccc(S(N)(=O)=O)cc4)nc4ccccc34)n2-c2ccccc2)cc1`: the growth is 91.6%.

As for `Cc1cccc2c1C[C@@]1(C2=O)C(c2ccc(C(C)(C)C)cc2)=NOS1=O` (stereo not given in full), the growth was 86.3%.

For `C=C1C(=O)O[C@H]2[C@H]1CC/C(COC(=O)c1ccc(C(=O)O)s1)=C\CC[C@@]1(C)O[C@@H]21`, the growth was 35.2%.

As to `O=C(NNC(=O)c1ccc(NC(=O)c2ccccn2)cc1)Nc1ccc2ccccc2c1`, the growth was 106%.

As for `C=CC(=O)Nc1ccc(Nc2nccc(-c3ccc(N4CCCC4)c(C#N)c3)n2)cc1`, the growth is 47.3%.

As for `CCN1C(=O)N(CC)C2Nn3c(s/c(=C\c4ccccc4Br)c3=O)=NC21` (stereo not given), the growth was 47.5%.

Regarding `C=C(C)[C@@H]1CCC[C@]2(C(=O)O)CC[C@]3(C)[C@@H](CC[C@@H]4[C@@]5(C)C/C(=C/c6ccncc6)C(=O)C(C)(C)[C@@H]5CC[C@]43C)[C@@H]12`, the growth is 28.4%.

For the molecule `CC(C)(C)c1cc(Cl)c(O)c(CNCCO)c1`, the growth was 104%.

As for `COc1ccc(C2=CC(c3cc(OC)c(OC)c(OC)c3)n3ncnc3N2)cc1` (stereo not given), the growth is 41.4%.

For `O=c1nc(-c2ccccc2)c2cc(-c3ccc(C(F)(F)F)nc3)ccc2[nH]1`, the growth is 108%.

Take `Nc1nc2c(c3ncccc13)C(c1cccc(Cl)c1)Cc1ncccc1-2` (stereo not given): the growth was 52.4%.

In the case of `Cn1cc(-c2csc(-c3cn(CCCN4CCOCC4)c4ccccc34)n2)c2cccnc21`, the growth was 97.8%.

As to `COc1cccc(NCc2nnc(Nc3ccc(Cl)cc3)c3ccccc23)c1`, the growth was 17.2%.

With `CCCCCCCCCCCCCCCCCCOc1ccccc1CC(=O)NCC[N+]1(C)CCCCC1`, the growth was 40.3%.

Consider `Cc1ccc(S(=O)(=O)OCCCOS(=O)(=O)c2ccc(C)cc2)cc1`, for which the growth is 100%.

For `COc1ccc(C#Cc2ccc(=O)oc2-c2cc(OC)c(OC)c(OC)c2)cc1O`, the growth is 69%.

Regarding `O=C(Nc1ccc(Br)cc1)C1=NCCCCN1`, the growth was 96.5%.

In the case of `O=C(C1=Cc2cc3ccccc3n2Cc2cnnn21)c1ccc(O)cc1`, the growth is 81.3%.

Consider `C#CC#CC#CC#CC#CC#CC#CC#CCC1OC[C@H](COC(=O)O[C@@H](C(=O)O[C@H]2C[C@@]3(O)[C@@H](OC(=O)c4ccccc4)[C@@H]4[C@]5(OC(C)=O)CO[C@@H]5C[C@H](O)[C@@]4(C)C(=O)[C@H](OC(C)=O)C(=C2C)C3(C)C)[C@@H](NC(=O)c2ccccc2)c2ccccc2)O1` (stereo not given in full), for which the growth is 57.5%.

Consider `O=C(N=Nc1c(O)[nH]c2ccccc12)Nc1ccc(F)cc1`, for which the growth is 103%.

On to `C#CCO[C@H]1CC(CC#C)(CC#C)C(=O)[C@@H]2[C@H]1[C@H]1C[C@@H]3[C@@]4(C)CCC[C@@](C)(C(=O)OC)[C@@H]4CC[C@@]23C=C1C(C)C`, for which the growth was 85.2%.

As to `O=C(/C=C/c1ccc(Cl)cc1)c1cccc(OCCCOc2cccc(C(=O)/C=C/c3ccc(Cl)cc3)c2)c1`, the growth is 91.7%.

As to `CN1C(=O)/C(=C/c2ccc(C(=O)Nc3ncc(Cc4cccc(Cl)c4)s3)cc2)SC1=S`, the growth was 52.9%.

For the molecule `C#Cc1cccc(Nc2nc(C)nc3cc(NC(=O)CCl)ccc23)c1`, the growth was -42.2% (active).

As to `N#CC1=C(N)Oc2ccc3ccccc3c2C1c1ccc([N+](=O)[O-])cc1` (stereo not given), the growth was 69.3%.

In the case of `CN(CCCNC(=O)CCOCCOCCOCCNC(=O)Cc1ccc2ccc3cccc4ccc1c2c34)CCCNc1cc(-c2ccc3ccccc3c2)nc2ccccc12`, the growth is -90.6% (active).

With `O=C1/C(=C/c2ccc(F)cc2)CN(C(=O)C(Cl)Cl)C/C1=C\c1ccc(F)cc1`, the growth is 12.7%.

In the case of `COc1ccc(/C=C/c2ccc3ccccc3n2)c(OC)c1`, the growth was 95.9%.

For `COc1ccc(/C=C/C(=O)c2cc3c(N)c(C(=O)Nc4cccc(Cl)c4C)sc3nc2C)cc1`, the growth was 37%.

On to `CCCCCCCCCCCCCOC(=O)c1c(C)[nH]c(/C=C2\N=C(c3ccc[nH]3)C=C2OC)c1C`, for which the growth is 55.8%.

`C=C(C)[C@@H]1CC[C@]2(C(=O)N3CCN(C)CC3)CC[C@]3(C)[C@H](CC[C@@H]4[C@@]5(C)CC[C@H](OC(=O)c6ccccc6C(=O)O)C(C)(C)[C@@H]5CC[C@]43C)[C@@H]12`: the growth is 99.2%.

`CCCCNC(=O)Oc1ccc(/C(=C(/C)Cc2ccc(OC)cc2)c2ccc(OCCN3CCCCCC3)cc2)cc1`: the growth was 84.4%.

Regarding `Cc1c(Cl)cccc1C(=O)Nc1nc2c(s1)CN(C(=O)c1ccc(C(F)(F)F)cc1)CC2`, the growth was 38.5%.

`CC1=CC(c2ccco2)=C2C(N)=NNC2N1` (stereo not given): the growth was 92.6%.

In the case of `CCN1C(=O)N(CC)C2C1NN=c1s/c(=C\c3ccc[nH]3)c(=O)n12` (stereo not given), the growth is 50.6%.

Consider `Nc1[nH]n2cc(-c3ccc(F)cc3)nc2c1N=Nc1ccc(S(N)(=O)=O)cc1`, for which the growth is 80.9%.

Regarding `CC(=O)/C(=C/c1ccc([N+](=O)[O-])cc1)C(=O)c1ccccc1`, the growth is 93.7%.

With `CC1(C)[C@@H](O[C@@H]2OC[C@@H](O[C@@H]3O[C@H](CO)[C@@H](O)[C@H](O)[C@H]3O[C@@H]3OC[C@@H](O)[C@H](O)[C@H]3O)[C@H](O)[C@H]2O[C@@H]2O[C@H](CO)[C@@H](O)[C@H](O)[C@H]2O)CC[C@]2(C)[C@H]3CC[C@]45OC[C@@]6(CC[C@](C)(C=O)C[C@H]64)[C@H](O)C[C@@]5(C)[C@]3(C)CC[C@@H]12`, the growth is -67.1% (active).
